Laboratory results: PubChem BioAssay (NCATS)
Results filed as inconclusive are left out. A call without a number means that no potency is given here. A number with no mark means an inactive call. Calls of active or inactive are those of the source. Unless noted, calls come from the whole dose curve; as a rule, active = well fitted curve in the direction sought with a large enough effect; inconclusive = small, poorly fitted or top-dose-only effect, or another doubt; inactive = no such curve, though single readings can be large; an effect the other way counts as inactive or inconclusive.

Experiments:
[1] = qHTS to identify inhibitors of the type 1 interferon - major histocompatibility complex class I in skeletal muscle: primary screen against the NCATS Mechanism Interrogation Plate v5.0 (MIPE) Libary (AID 1347411); note: nearly all actives have a fitted effect of over 65% in size; note: potency is the fitted concentration of half-maximal effect
How it was run: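 Immortalized human C25cl48 myoblasts with HiBit knocked into endogenous HLA-B*08:01 were stimulated with 4.0 ng/ml IFN-beta and exposed to compounds (11-point 1:3 titration, top 46 uM final) for 24 hrs at 37 C; HiBiT lytic luminescence measured.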

[2] = molecular target: Calcium and integrin-binding protein 1 (Homo sapiens) (UniProt Q99828); assay: Validation qHTS for Identification of Calcium Integrin Binding protein 1 (CIB1) Competitor (AID 1508618)
How it was run: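 In this qHTS validation, the LOPAC set (up to 114 uM) was tested for blocking CIB1 binding to a fluorescein-tagged alphaIIb peptide, with FP detection at 480/540 nm.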

[3] = molecular target: Calcium and integrin-binding protein 1 (Homo sapiens) (UniProt Q99828); assay: Primary qHTS for Identification of Calcium Integrin Binding Protein 1 (CIB1) Competitor (AID 1508620);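 note: GST tagged CIB1 binding a fluorescein labelled alphaIIb integrin peptide tracer; top concentration of the series differs between compounds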
How it was run: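 CIB1-GST (1 uM final) and compound incubated 15 min at room temperature before adding FITC-alphaIIb peptide tracer (100 nM final). Competition for binding read by fluorescence polarization (ex 480, em 540) after another 15 min at room temperature.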

[4] = Counterscreen qHTS for small molecule stabilizers of the endoplasmic reticulum resident proteome: GLuc-NoTag assay (AID 1508627);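 note: SH-SY5Y cells given compound then 100 nM thapsigargin to empty ER calcium; series mostly up to about 76 µM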
How it was run: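 Luminescence of Gaussia luciferase secreted into the medium (coelenterazine, 0.07x final, unlysed cells) was the read-out. Human SH-SY5Y neuroblastoma cells constitutively secreting untagged GLuc received compound for 19 h, then 100 nM thapsigargin for 4 h.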

[5] = Confirmatory qHTS for small molecule stabilizers of the endoplasmic reticulum resident proteome: Secreted ER Calcium Modulated Protein (SERCaMP) assay (AID 1508628);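 note: SH-SY5Y cells given compound 16 h then thapsigargin 100 nM for 4 h; series mostly up to about 76 µM; nearly all actives have a fitted effect of over 40% in size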
How it was run: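 We seeded SH-SY5Y-GLuc-SERCaMP cells, added compounds (three concentrations in the primary run, eleven up to 76.6 uM in confirmation), incubated 16 h, depleted ER calcium with thapsigargin, and read luciferase 4 h later.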

[6] = Primary qHTS for inhibitors of SARS-S pseudo-typed particle cell entry (AID 1479145; calls by dose curve; note: nearly all actives have a fitted effect of over 45% in size)
[7] = Primary qHTS for Huh7 cytotoxicity: counterscreen for inhibitors of MERS-S pseudotyped particle cell entry (AID 1479147; calls by dose curve)
[8] = Primary qHTS for inhibitors of MERS-S pseudo-typed particle cell entry (AID 1479149; calls by dose curve; note: nearly all actives have a fitted effect of over 60% in size)
[9] = Primary qHTS for Vero E6 cytotoxicity: counterscreen for inhibitors of SARS-S pseudo-typed particle cell entry (AID 1479150; calls by dose curve)
[10] = molecular target: Calcium and integrin-binding protein 1 (Homo sapiens) (UniProt Q99828); assay: Confirmatory qHTS for Identification of Calcium Integrin Binding Protein 1 (CIB1) Competitor (AID 1508617); note: potency is the fitted concentration of half-maximal effect; nearly all actives have a fitted effect of over 65% in size
How it was run: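 Binding competition between test compounds and fluorescent alphaIIb peptide for 1 uM CIB1-GST is monitored by FP at 480/540 nm. Final compound range is up to 114 uM; unlabeled peptide serves as reference competitor.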

[11] = molecular target: Protein phosphatase 1D (Homo sapiens) (UniProt O15297); assay: RapidFire Mass Spectrometry qHTS Assay for Modulators of WT P53-Induced Phosphatase 1 (WIP1) (AID 1347424);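 note: amount of dephosphorylated VEPPL-S-QETFS peptide product formed by WIP1; series mostly up to about 63 µM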
How it was run: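 10 nM WIP1 + cpd, 1 h RT; + 2 uM VEPPL-pS-QETFS, 5 min RT; stop 0.5% formic acid; labelled product standard 1 uM; RapidFire MS. Buffer 50 mM Tris pH 7.5, 30 mM MgCl2, 1 mM TCEP.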

[12] = Primary qHTS for inhibitors of La Crosse Virus (LACV) - induced cell death in SH-SY5Y cells (AID 1508616);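 note: top concentration of the series differs between compounds; higher means more rescue of cells from virus-induced death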
How it was run: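 Luminescent ATP readout (ATPLite 1step, 5 min room temperature) measured rescue from LACV-induced death after 6 days of infection at 0.01 MOI; normalized to infected DMSO wells and uninfected DMSO wells.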

Calcium and integrin-binding protein 1 (Homo sapiens), sequence (Q99828 whole entry, looked up): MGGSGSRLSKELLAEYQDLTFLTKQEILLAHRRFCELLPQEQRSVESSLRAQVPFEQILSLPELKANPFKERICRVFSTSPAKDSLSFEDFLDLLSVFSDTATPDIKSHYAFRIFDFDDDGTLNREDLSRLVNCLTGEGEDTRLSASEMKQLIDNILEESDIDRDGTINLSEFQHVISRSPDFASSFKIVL
Protein phosphatase 1D (Homo sapiens), sequence (O15297 whole entry, looked up): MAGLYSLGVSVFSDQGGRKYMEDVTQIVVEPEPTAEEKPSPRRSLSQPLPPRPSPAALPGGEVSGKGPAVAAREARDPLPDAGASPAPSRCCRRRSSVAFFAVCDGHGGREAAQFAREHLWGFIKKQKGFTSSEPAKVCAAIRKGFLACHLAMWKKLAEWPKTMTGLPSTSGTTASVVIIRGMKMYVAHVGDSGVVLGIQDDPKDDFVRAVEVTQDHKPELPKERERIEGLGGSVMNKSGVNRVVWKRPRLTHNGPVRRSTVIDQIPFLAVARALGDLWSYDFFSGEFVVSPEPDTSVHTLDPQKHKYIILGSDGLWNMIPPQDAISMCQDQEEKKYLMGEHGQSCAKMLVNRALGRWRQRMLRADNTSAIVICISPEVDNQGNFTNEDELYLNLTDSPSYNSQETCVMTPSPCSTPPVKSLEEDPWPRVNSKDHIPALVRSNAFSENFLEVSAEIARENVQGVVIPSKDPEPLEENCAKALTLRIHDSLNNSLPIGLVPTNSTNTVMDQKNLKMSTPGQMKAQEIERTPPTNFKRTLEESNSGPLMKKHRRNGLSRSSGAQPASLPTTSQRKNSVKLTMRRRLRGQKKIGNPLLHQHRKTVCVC

Which Potency [1] does the source give for `C/C=C(/C)C(=O)O[C@H]1C(C)=C2[C@H]([C@@H]1OC(=O)CCCCCCC)[C@@](C)(OC(C)=O)C[C@H](OC(=O)CCC)[C@@]1(O)[C@H]2OC(=O)[C@@]1(C)O` here?
The Potency was 16.5 nM (active).

And the outcome [2]?
Its outcome is “inactive”.

And the outcome [3]?
The outcome was “inactive”.

And the Potency [4]?
The Potency was “inactive”.

What about the Potency [5] of the same compound?
Its Potency is “inactive”.

For `C[C@]12CC[C@H]3[C@@H](CCC4=CC(=O)CC[C@@]43C)[C@H]1CC[C@H]2OC(=O)CCC1CCCC1`, which Potency [1] is on record?
Its Potency is “inactive”.

And the outcome [3]?
Its outcome is “inactive”.

For `Cc1[nH]nc2ccc(-c3cncc(OC[C@@H](N)Cc4c[nH]c5ccccc45)c3)cc12`, which Potency [1] is on record?
The Potency was 2620 nM (active).

What about the outcome [3] of the same compound?
Its outcome is “inactive”.

For `CN(C)[C@@H]1C(=O)C(C(N)=O)=C(O)[C@@]2(O)C(=O)C3=C(O)c4c(O)cccc4[C@@](C)(O)[C@H]3[C@H](O)[C@@H]12`, which Potency [1] is on record?
Its Potency is “inactive”.

What about the Potency [6] of the same compound?
The Potency was “inactive”.

What about the Potency [7] of the same compound?
The Potency was “inactive”.

What about the Potency [8] of the same compound?
The Potency was “inactive”.

And the Potency [9]?
Its Potency is “inactive”.

What about the outcome [3] of the same compound?
Its outcome is “inactive”.

With `O=C1C=CC[C@@H]2[C@H]3CCCN4CCC[C@@H](CN12)[C@@H]34` as the compound, how does the Potency [1] read?
Its Potency is “inactive”.

What about the outcome [3] of the same compound?
Its outcome is “inactive”.

For `C[C@](O)(COc1ccc(C#N)cc1)C(=O)Nc1ccc(C#N)c(C(F)(F)F)c1`, which Potency [1] is on record?
Its Potency is “inactive”.

And the outcome [3]?
The outcome was “inactive”.

With `Cc1ccccc1-n1c(Cn2ncc3c(N)ncnc32)nc2cccc(C)c2c1=O` as the compound, how does the Potency [1] read?
Its Potency is “inactive”.

And the outcome [3]?
Its outcome is “inactive”.

Which results are given for `CCN1C[C@]2(OC(=O)c3ccccc3NC(C)=O)CC[C@H](OC)[C@@]34[C@H]5CC6[C@@H](OC)C[C@](O)(C(C[C@@H]23)[C@@H]14)[C@@]5(O)[C@@H]6OC`?
Potency [1]: inactive; outcome [3]: inactive

For `CC1=C(O)C(=O)C=C2C1=CC=C1[C@@]2(C)CC[C@@]2(C)[C@@H]3C[C@](C)(C(=O)O)CC[C@]3(C)CC[C@]12C`, which Potency [1] is on record?
Its Potency is 829 nM (active).

And the Potency [10]?
The Potency was 22.4 µM (active).

Which Potency [1] does the source give for `CCc1c(C(=O)C(N)=O)c2c(OCC(=O)O)cccc2n1Cc1ccccc1` here?
The Potency was “inactive”.

What does the source list for `COC1=C[C@@H]2[C@@H]3Cc4ccc(OC)c(O)c4[C@]2(CCN3C)CC1=O`?
Potency [1]: inactive; outcome [3]: inactive

Which Potency [1] does the source give for `CCN(CC)C(=O)c1ccc(C2=CC3(CCNCC3)Oc3cccc(O)c32)cc1` here?
The Potency was “inactive”.

And the outcome [3]?
Its outcome is “inactive”.

For `O=c1[nH]c2ccc(Cl)cc2c(N[C@@H]2CN3CCC2CC3)c1-c1nc2ccccc2[nH]1`, which Potency [1] is on record?
Its Potency is 4660 nM (active).

And the outcome [3]?
The outcome was “inactive”.

Which Potency [1] does the source give for `CCCC[N+]1(C)[C@H]2CC(OC(=O)[C@H](CO)c3ccccc3)C[C@H]1[C@H]1O[C@H]12` (stereo partly specified) here?
Its Potency is “inactive”.

And the outcome [3]?
Its outcome is “inactive”.

For `O=C(NCC1CCOCC1)c1cnc(Nc2ccc(Cl)cc2Cl)nc1C(F)(F)F`, which Potency [1] is on record?
Its Potency is “inactive”.

What about the outcome [3] of the same compound?
Its outcome is “inactive”.

Which results are given for `O=S(=O)(F)Cc1ccccc1`?
Potency [1]: inactive; outcome [3]: inactive

For `O=C(Oc1ccc([N+](=O)[O-])cc1)N1CCC(C(O)(c2ccc3c(c2)OCO3)c2ccc3c(c2)OCO3)CC1`, which Potency [1] is on record?
Its Potency is “inactive”.

And the outcome [3]?
The outcome was “inactive”.

Which results are given for `O=c1cccc2n1CC1CNC[C@H]2C1`?
Potency [1]: inactive; outcome [3]: inactive

Which results are given for `CC(=O)Nc1ccc(OC[C@](C)(O)C(=O)Nc2ccc([N+](=O)[O-])c(C(F)(F)F)c2)cc1`?
Potency [1]: inactive; outcome [3]: inactive

Which results are given for `CCCCCCCCCCCCCCCC[N+](C)(C)C`?
Potency [11]: inactive; Potency [7]: inactive; outcome [12]: inactive; Potency [10]: 70.8 µM (active)

Which Potency [1] does the source give for `O=C(N[C@@H](COc1ccc2[nH]c(=O)[nH]c2c1)c1ccccc1)c1cccn(Cc2ccc(F)c(F)c2)c1=O` here?
Its Potency is “inactive”.

What about the outcome [3] of the same compound?
Its outcome is “inactive”.

For `Clc1ccccc1C(c1ccccc1)(c1ccccc1)n1cccn1`, which Potency [1] is on record?
The Potency was “inactive”.

What about the outcome [3] of the same compound?
The outcome was “inactive”.

Which Potency [1] does the source give for `COc1ccc(N(C(=O)Oc2c(C)cccc2C)c2ccnc(Nc3ccc(N4CCN(C)CC4)cc3)n2)c(OC)c1` here?
The Potency was “inactive”.

What about the outcome [3] of the same compound?
The outcome was “inactive”.

For `C#CC1(O)CCC2C3CCC4=CC(=O)CCC4(C)C3CCC21C` (stereo unspecified), which Potency [1] is on record?
Its Potency is “inactive”.

What about the outcome [3] of the same compound?
Its outcome is “inactive”.

What does the source list for `c1ccc2c(CN3CCNCC3)cccc2c1`?
Potency [1]: inactive; Potency [4]: inactive

With `CN[C@@H]1Cc2cccc3[nH]c(=O)n(c23)C1` as the compound, how does the Potency [1] read?
The Potency was “inactive”.

And the outcome [3]?
Its outcome is “inactive”.

Which Potency [1] does the source give for `CCOC(=O)Nc1ccc(NCc2ccc(F)cc2)cc1N` here?
Its Potency is “inactive”.

And the outcome [3]?
The outcome was “inactive”.

With `C[C@]12CC[C@@H]3[C@@H](CCC4=CC(=O)CC[C@@H]43)[C@@H]1CC[C@@H]2OC(=O)CCc1ccccc1` as the compound, how does the Potency [1] read?
The Potency was “inactive”.

And the outcome [3]?
The outcome was “inactive”.

What does the source list for `c1ccc2[nH]ccc2c1`?
Potency [6]: inactive; Potency [7]: inactive; Potency [8]: inactive; Potency [9]: inactive

Which results are given for `CCC(C)(Oc1ccc(C2(c3ccc(OC(C)(CC)C(=O)O)cc3)CCCCC2)cc1)C(=O)O` (stereo unspecified)?
Potency [6]: inactive; Potency [7]: inactive; Potency [8]: inactive; Potency [9]: inactive

Which results are given for `CCCCC(CC)COC(=O)c1ccc(N(C)C)cc1` (stereo unspecified)?
Potency [6]: inactive; Potency [7]: inactive; Potency [8]: inactive; Potency [9]: inactive
